From paper PMC4336329 (PLoS ONE, 2015)
The campaign covered roughly 310,000 compounds. About 14,000 (4.5%) showed an effect of 50% or more. The effect is printed as a negative number. The full list was thinned out, with strong results kept by preference.
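Further: peak tail current of the secondary pulse compared with the same well before compound.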

Each compound was assayed against human ether-à-go-go-related gene (hERG) potassium channel (human, UniProt Q12809) (assay: primary screen, population patch clamp on CHO cells stably expressing hERG; higher = less effect of the substance).
Sequence of human ether-à-go-go-related gene (hERG) potassium channel (Q12809 whole entry, looked up): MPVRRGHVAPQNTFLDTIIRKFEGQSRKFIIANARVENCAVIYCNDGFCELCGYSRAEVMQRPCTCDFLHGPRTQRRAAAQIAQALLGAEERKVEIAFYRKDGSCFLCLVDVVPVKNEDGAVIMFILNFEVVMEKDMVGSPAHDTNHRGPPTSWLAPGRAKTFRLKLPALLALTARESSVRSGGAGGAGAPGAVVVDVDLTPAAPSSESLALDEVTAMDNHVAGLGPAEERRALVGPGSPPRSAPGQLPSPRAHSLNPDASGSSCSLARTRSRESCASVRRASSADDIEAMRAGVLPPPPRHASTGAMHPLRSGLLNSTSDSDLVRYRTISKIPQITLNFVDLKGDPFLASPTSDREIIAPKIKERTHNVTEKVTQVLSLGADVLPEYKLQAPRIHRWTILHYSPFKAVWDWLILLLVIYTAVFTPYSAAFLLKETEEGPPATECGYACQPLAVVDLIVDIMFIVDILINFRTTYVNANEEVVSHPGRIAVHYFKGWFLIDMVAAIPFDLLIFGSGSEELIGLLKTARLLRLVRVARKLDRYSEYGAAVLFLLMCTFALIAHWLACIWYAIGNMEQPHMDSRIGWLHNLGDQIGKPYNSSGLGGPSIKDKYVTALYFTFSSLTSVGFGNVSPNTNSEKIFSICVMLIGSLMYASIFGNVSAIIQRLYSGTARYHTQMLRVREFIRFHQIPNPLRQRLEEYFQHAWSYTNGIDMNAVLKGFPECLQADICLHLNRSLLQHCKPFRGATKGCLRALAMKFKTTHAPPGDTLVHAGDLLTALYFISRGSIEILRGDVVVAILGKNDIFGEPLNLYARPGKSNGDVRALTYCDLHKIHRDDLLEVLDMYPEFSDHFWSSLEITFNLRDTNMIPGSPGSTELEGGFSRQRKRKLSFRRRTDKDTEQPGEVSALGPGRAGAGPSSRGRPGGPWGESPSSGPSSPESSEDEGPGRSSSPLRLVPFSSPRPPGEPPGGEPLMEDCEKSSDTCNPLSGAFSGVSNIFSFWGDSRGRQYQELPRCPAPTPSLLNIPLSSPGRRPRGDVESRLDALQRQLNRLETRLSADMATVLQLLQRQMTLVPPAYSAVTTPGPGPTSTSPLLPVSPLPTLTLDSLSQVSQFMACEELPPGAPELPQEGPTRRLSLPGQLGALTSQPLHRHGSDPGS
With O=C(Nc1nnc(-c2ccncc2)s1)Nc1ccccc1F the “hERG current change (%, negative = inhibition) at 10uM” value was 14.2%. With Cl.ON=C1c2cc(OCCN3CCCCC3)ccc2-c2ccc(OCCN3CCCCC3)cc21 the “hERG current change (%, negative = inhibition) at 10uM” value was -58.1%. For CCOC(=O)c1cnc(-c2ccccc2)nc1Oc1ccc(OC)cc1, the “hERG current change (%, negative = inhibition) at 10uM” value was 14.2%. In the case of COCCn1cnc2c1c(=O)n(CC(=O)OCC(=O)NCCCc1ccccc1)c(=O)n2Cc1ccccc1, the “hERG current change (%, negative = inhibition) at 10uM” value is reported as -57.9%. O=C(/C=C/c1ccc(OCCCF)cc1)N1CCOCC1 was tested, and the “hERG current change (%, negative = inhibition) at 10uM” value was 1.61%. For Cc1cc(C)c(S(=O)(=O)NCC(c2cccnc2)N2CCN(Cc3ccccc3)CC2)c(C)c1 (stereo not shown), the “hERG current change (%, negative = inhibition) at 10uM” value was -69.5%. In the case of COc1ccc(N2CCN(c3oc(COc4ccc(Cl)cc4)nc3C#N)CC2)cc1, the “hERG current change (%, negative = inhibition) at 10uM” value is reported as -2.55%. With COc1cccc2c3c(c(C)nc12)CC(C)O3 (stereo not shown) the “hERG current change (%, negative = inhibition) at 10uM” value was -21.9%. Cc1ccc(C(=O)CSc2nnc(-c3ccco3)n2Cc2ccccc2)cc1 was tested, and the “hERG current change (%, negative = inhibition) at 10uM” value was -17.8%. CN1CCN(C(=O)CCCOc2cc(=O)n(C)c3ccccc23)CC1 was tested, and the “hERG current change (%, negative = inhibition) at 10uM” value was 0.874%. With CC1(C)CC(=O)C(CC2=C(N)CC(C)(C)CC2=O)=C(N)C1 the “hERG current change (%, negative = inhibition) at 10uM” value was 4.6%. For CSCCC(NS(=O)(=O)c1ccccc1)C(=O)OCc1nc2ccsc2c(=O)[nH]1 (stereo not shown), the “hERG current change (%, negative = inhibition) at 10uM” value was 2.87%. CCOC(=O)c1cc(S(=O)(=O)N(C)Cc2ccccc2)cn1C was tested, and the “hERG current change (%, negative = inhibition) at 10uM” value was -11.7%. For CCCn1c(NCc2cccc(OC)c2O)nc2ccccc21, the “hERG current change (%, negative = inhibition) at 10uM” value was -18.1%. COc1ccc2[nH]c(=O)c(CN(c3ccccc3)S(=O)(=O)c3ccccc3)cc2c1 was tested, and the “hERG current change (%, negative = inhibition) at 10uM” value was 11.2%. In the case of CCCCCn1nc(C)c(/C=N/NC(=O)c2ccoc2C)c1C, the “hERG current change (%, negative = inhibition) at 10uM” value is reported as -43.8%. For O=C(Cn1c(=O)cnc2ccccc21)NNC(=O)c1ccccc1Cl, the “hERG current change (%, negative = inhibition) at 10uM” value was 4.84%. CCC(=O)c1cc(F)c(N2CCN(C(=O)Cc3ccccc3)CC2)cc1C was tested, and the “hERG current change (%, negative = inhibition) at 10uM” value was -58.9%. In the case of O=C(c1ccc(COc2ccc(Cl)cc2Cl)o1)N1CCCC1, the “hERG current change (%, negative = inhibition) at 10uM” value is reported as -43.1%. For CCc1ccc(OCc2nnc(SCC(=O)Nc3cccc(C(=O)N4CCOCC4)c3)o2)cc1, the “hERG current change (%, negative = inhibition) at 10uM” value was -61.4%. With C[C@]12CC[C@@H]3c4ccc(OS(=O)(=O)[O-])cc4CC[C@H]3[C@@H]1CCC2=O.[Na+] the “hERG current change (%, negative = inhibition) at 10uM” value was 16.9%. CCOC(=O)N1CCC(N2C(=O)c3ccccc3C2Nc2c(C)cccc2C)CC1 (stereo not shown) was tested, and the “hERG current change (%, negative = inhibition) at 10uM” value was -75.1%. Cc1oc(-c2ccc(Cl)cc2)nc1CS(=O)CC(=O)NCCN1CCCCCC1 (stereo not shown) was tested, and the “hERG current change (%, negative = inhibition) at 10uM” value was -39.4%. In the case of C/C(=N\NC(=O)c1nnn(-c2nonc2N)c1-c1cccs1)c1ccc(C)cc1, the “hERG current change (%, negative = inhibition) at 10uM” value is reported as -0.452%. For COc1cccc(Cn2nc(C(=O)O)c3ccccc3c2=O)c1, the “hERG current change (%, negative = inhibition) at 10uM” value was 9.63%. For CCN(CC(=O)NCc1ccc(F)cc1)C(=O)c1oc2ccccc2c1C, the “hERG current change (%, negative = inhibition) at 10uM” value was -43.9%. In the case of CC1CCCN(CC(=O)Nc2cc(Cl)ccc2Oc2ccccc2)C1 (stereo not shown), the “hERG current change (%, negative = inhibition) at 10uM” value is reported as 14.3%. For COCCn1cnc2c1c(=O)n(CC(=O)OCC(=O)NCC(F)(F)F)c(=O)n2Cc1ccccc1, the “hERG current change (%, negative = inhibition) at 10uM” value was 4.6%. In the case of COc1ccccc1NC(=O)C(C)N1CCN(C/C=C/c2ccccc2)CC1 (stereo not shown), the “hERG current change (%, negative = inhibition) at 10uM” value is reported as -74.5%. In the case of O=[N+]([O-])c1cccc(/C=N/N2CCN(Cc3ccccc3)CC2)c1, the “hERG current change (%, negative = inhibition) at 10uM” value is reported as -0.159%. O=C(CCC1CCN(Cc2ccc(C#CCCO)cc2)CC1)NC1CC1 was tested, and the “hERG current change (%, negative = inhibition) at 10uM” value was -46.7%. In the case of CCN(CC)CCCN(C(=O)c1ccccc1C)c1nc(-c2ccc(OC)cc2)cs1, the “hERG current change (%, negative = inhibition) at 10uM” value is reported as -55.5%. With Cc1cccc(-n2ncc3c2CCCC3NC(=O)Cc2c(C)noc2C)c1C (stereo not shown) the “hERG current change (%, negative = inhibition) at 10uM” value was 15.9%. O=C(OCc1cccc([N+](=O)[O-])c1)c1ccc[nH]c1=O was tested, and the “hERG current change (%, negative = inhibition) at 10uM” value was 17.2%. For COc1cc(OC)cc(C(=O)NC(C(=O)Nc2ccc3c(c2)OCCO3)C(C)C)c1 (stereo not shown), the “hERG current change (%, negative = inhibition) at 10uM” value was -11%. With CC(C)C(NC(=O)c1ccccc1Br)c1ccccc1 (stereo not shown) the “hERG current change (%, negative = inhibition) at 10uM” value was 11.2%. In the case of O=C(c1ccc2c(c1)OCCO2)C1CCN(C(=O)c2ccc(F)c(F)c2)CC1, the “hERG current change (%, negative = inhibition) at 10uM” value is reported as -15.7%. In the case of Cl.OCCN(Cc1ccccc1)CC(O)COc1ccc(-c2ccccc2)cc1 (stereo not shown), the “hERG current change (%, negative = inhibition) at 10uM” value is reported as -28.3%. CCCN1C2CCCC1CC(NC(=O)c1ccccc1OCC)C2 (stereo not shown) was tested, and the “hERG current change (%, negative = inhibition) at 10uM” value was -47.2%. With Cl.Clc1ccc(CSC2=NCCCN2)cc1Cl the “hERG current change (%, negative = inhibition) at 10uM” value was -18.2%. In the case of CN(C(=O)CSc1nc2ccc(Br)cc2c(=O)n1Cc1ccco1)C1CCS(=O)(=O)C1 (stereo not shown), the “hERG current change (%, negative = inhibition) at 10uM” value is reported as -79.6%. For CCCN1C(=O)COc2ccc(C(=O)c3ccccc3C(=O)O)cc21, the “hERG current change (%, negative = inhibition) at 10uM” value was 17.7%. For CCC(Sc1nc(C)cc(=O)[nH]1)C(=O)Nc1sc2c(c1C#N)CCCC2 (stereo not shown), the “hERG current change (%, negative = inhibition) at 10uM” value was -19.1%. O=c1c2ccccc2nc2n1C(CSc1ccccc1)CS2 (stereo not shown) was tested, and the “hERG current change (%, negative = inhibition) at 10uM” value was -19.6%. With O=c1[nH]c(CN2CCN(CCO)CC2)nc2ccccc12 the “hERG current change (%, negative = inhibition) at 10uM” value was 21.5%. Cc1ccc(OCCCCNC2CCCCC2)c(C)c1.O=C(O)C(=O)O was tested, and the “hERG current change (%, negative = inhibition) at 10uM” value was -42.8%. In the case of O=C1[C@@H]2[C@H](C(=O)N1O)[C@H]1C=C[C@@H]2C1, the “hERG current change (%, negative = inhibition) at 10uM” value is reported as -5.3%. With CCOC(=O)C1CCN(C(=O)C2CCN(c3nn4c(=O)cc(C)nc4s3)CC2)CC1 the “hERG current change (%, negative = inhibition) at 10uM” value was 3.2%. With Cn1cc(CN2CCC(CO)CC2)c(-c2ccc(Oc3ccccc3)cc2)n1 the “hERG current change (%, negative = inhibition) at 10uM” value was -67.5%. COc1cc(CN2CCC(Cc3ccccc3)CC2)c([N+](=O)[O-])cc1OC was tested, and the “hERG current change (%, negative = inhibition) at 10uM” value was 0.589%. For C=C1c2cc(C)ccc2NC(=O)N1c1ccccc1, the “hERG current change (%, negative = inhibition) at 10uM” value was 2.71%. In the case of Cc1cc(=O)oc(C)c1C(=O)NCCc1ccccc1, the “hERG current change (%, negative = inhibition) at 10uM” value is reported as 7.49%.
